The values that follow come from PubChem BioAssay AID588335 (The Scripps Research Institute Molecular Screening Center, 2011).

As a reminder, the inhibition is the change of the read-out against control, counted positive when it falls.

Each structure is given as a SMILES string. About 4,500 (1.2%) of roughly 360,000 compounds were called active. Cut-off read from the data, not from the text of the source: active = inhibition above about 30%; inactive = the rest. For the sample, actives were picked, then their nearest neighbours and some compounds at random.

This test can be described thus: GDH-TPI coupling enzyme inhibitors, primary screen, artefact control for M. tuberculosis FBA inhibitor project, biochemical, absorbance, full deck (AID 588335).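 Note: 0% = DMSO wells and 100% = wells lacking the enzyme.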 The conditions noted are these: GDH-TPI coupled enzyme counterscreen, NADH absorbance; at 4.8 µM; active compounds read high. For orientation: Counterscreens check selectivity or assay interference.
For `CC(=O)c1ccc(Nc2nc(C(N)c3ccccc3Cl)cs2)cc1` (stereo not drawn), the inhibition is 29.2% (inactive).
To `COCCCN(C(=S)Nc1c(C)cc(C)cc1C)C(C)c1ccncc1` (stereo not drawn) belongs -1.1% (inactive); to `O=C(N/N=C/C=C/c1ccco1)c1cccs1`, 46.5% (active); to `O=C(CCc1ccc(S(=O)(=O)N2CCOCC2)cc1)OCC(=O)c1ccc(Br)cc1`, -6.33% (inactive).
To `CCN(CC)CCCNC(=S)N(CCO)Cc1cc2cc3c(cc2[nH]c1=O)OCO3` belongs 10.3% (inactive); to `C=CCN(c1ccc(C(=O)Nc2cc(C)cc(C)c2)cc1)S(C)(=O)=O`, 4.51% (inactive).
Turning to `COc1ccc(NC(=O)N(C)C[C@H]2Oc3ncc(C#C[C@@H](C)O)cc3C(=O)N([C@H](C)CO)C[C@H]2C)cc1`, the inhibition was 1.42% (inactive).
As for `CC(=NNC(N)=O)C1CC2CCC1CC2` (stereo not drawn), the figure is 4% (inactive); as for `CN1CCN(C(=O)/C(=C\c2cccs2)NC(=O)c2cccs2)CC1`, 30.9% (active); as for `Cc1ccc(NC(=O)C(=O)NCc2ccco2)c(C)c1`, 2.52% (inactive).
To `Cn1c2ccccc2c2cc(/C=C(\NC(=O)c3ccccc3)C(=O)NCC(=O)O)ccc21` belongs 35.1% (active).
For the compound `O=C(Cc1ccccc1)Nc1ccc(NC(=O)c2cccnc2)cc1`, the inhibition was -3.47% (inactive).
As for `CN(C)S(=O)(=O)c1cccc(NC(=O)COc2ccc3ccccc3c2)c1`, the figure is 0.32% (inactive).
As for `COc1ccc(C2=NS(=O)(=O)N(C)C(C(=O)N(C)Cc3ccccc3)=C2)cc1`, the figure is 34% (active); as for `Cc1cc(NC(=O)CN2C(=O)NC(C)(CCc3ccccc3)C2=O)no1` (stereo not drawn), -0.61% (inactive).
As for `CC(C)(C)n1nnnc1C(c1ccccc1F)N1CCN(C(=O)c2ccco2)CC1` (stereo not drawn), the figure is -4.67% (inactive); as for `O=S(=O)(c1ccc(SCc2ccc(Br)cc2)nc1)N1CCOCC1`, 0.32% (inactive).
On to `CSC1=N/C(=C\C=C\c2cccs2)C(=O)S1`, for which the inhibition was 4.56% (inactive).
To `CCCSC1=C(C#N)C(c2ccccc2C)C(C(=O)OC)C(=O)N1` (stereo not drawn) belongs 3.67% (inactive).
To `Cc1cccc(C(=O)OCC(=O)NCC(C)C)c1O` belongs 2.88% (inactive); to `COCCN1C(=O)C(=O)/C(=C(/O)c2ccc(S(=O)(=O)N3CCOCC3)cc2)C1c1ccc(OC)c(OC)c1` (stereo not drawn), 9.09% (inactive).
As for `COCCOC(=O)c1sc(=S)n(CCOC)c1N`, the figure is 11.4% (inactive); as for `CCN(CC)c1ccc(C(=O)OCC(=O)c2ccco2)cc1`, 31.4% (active); as for `O=c1[nH]c(=S)n(C2CC2)c(O)c1/C=N/N1CCOCC1`, 16.2% (inactive).
`COc1ccc(NC2=CC(=S)NC(C)(C)C2)cc1`: the inhibition is 31.3% (active).
`O=C(ON=C1CCN(S(=O)(=O)c2ccccc2)CC1)c1ccc(Cl)cc1`: the inhibition was 4.57% (inactive).
`Cc1cc(=O)oc(C)c1C(=O)NCc1ccc(F)cc1`: the inhibition is 16.2% (inactive).
As for `COc1ccc(NC(=O)CCCOc2ccc(C(C)=O)cc2)cc1S(=O)(=O)N1CCCCC1`, the figure is 7.56% (inactive); as for `COc1ccc(C)cc1N(C(=O)Cn1nnc(-c2ccc(C)o2)n1)C(C(=O)NC1CCCC1)c1ccncc1` (stereo not drawn), -13.4% (inactive).
As for `CC(Sc1nc2cc(Cl)ccc2s1)C(=O)Nc1ccc2c(c1)OCO2` (stereo not drawn), the figure is 5.49% (inactive).
To `CN(C)c1ccc(NC(=O)CN2C3CCCC2CC(NC(=O)c2ccccc2)C3)cc1` (stereo not drawn) belongs -4.43% (inactive); to `COc1cc(/C=C(\C#N)c2nc3ccccc3[nH]2)ccc1O`, 31.3% (active); to `CC(C)CN(C(=O)COC(=O)c1ccc2ccccc2c1)c1c(N)n(Cc2ccccc2)c(=O)[nH]c1=O`, 2.15% (inactive).
On to `COC(=O)c1ccc(NC(=O)C23CC4CC(C2)CC(n2cnc(Cl)n2)(C4)C3)cc1`, for which the inhibition is 7.31% (inactive).
Take `COc1ccc(OC)c(-n2cc3c(=O)n(C)c(=O)n(C)c3c2)c1`: the inhibition was 17.5% (inactive).
As for `O=C(CSc1nnc(-c2cccnc2)n1Cc1ccco1)c1ccc(Cl)c(Cl)c1`, the figure is -5.03% (inactive).
To `COC(=O)Cc1cnc(NC(=O)CSc2nc(C(C)C)cc(=O)[nH]2)s1` belongs -1.15% (inactive).
As for `Cc1ccc(C(=O)N/C(=C\c2cn(S(=O)(=O)N(C)C)c3ccccc23)C(=O)N2CCCC2)cc1`, the figure is -3.45% (inactive).
As to `Nc1nc(Nc2ccccc2)nc(NCCO)c1[N+](=O)[O-]`, the inhibition was 39.5% (active).
To `O=C(N/N=C/C=C/c1ccccc1)C1CC1(c1ccccc1)c1ccccc1` (stereo not drawn) belongs 21.3% (inactive); to `CC(NC(=O)c1ccc(Cl)cc1)C(=O)N1CCCCC1` (stereo not drawn), 8.65% (inactive).
To `O=C(Cc1ccccc1)Nc1cccc(C(=O)N/N=C/c2ccco2)c1` belongs 12.2% (inactive); to `CN(C)CCn1c(=S)[nH]c2ccc(Cl)cc2c1=O`, 32.9% (active).
To `CCCNC(=O)N1CCC(c2ccc3c(c2)OCO3)CC1` belongs -5.17% (inactive); to `CCSc1nc2c(c(=O)[nH]1)C(c1cccnc1)C(C(=O)OC(C)C)=C(C)N2` (stereo not drawn), 0.91% (inactive); to `c1ccc2[nH]c(-c3nc4ccccc4[nH]3)nc2c1`, 36.1% (active).
Turning to `COc1ccc(-c2ccc(OC(=O)NC3CCS(=O)(=O)C3)cc2)cc1` (stereo not drawn), the inhibition is -7.23% (inactive).
To `COC(=O)c1ccc(COc2ccc(/C=C/C(=O)c3ccc(OC)c(CSCC(=O)O)c3)cc2OC)cc1` belongs 7.37% (inactive); to `O=C1C=C(c2ccnc3cc(Cl)ccc23)C[C@@H](c2ccc3c(c2)OCO3)C1`, 1.34% (inactive); to `COC(=O)CSc1nnc(NC(=O)CCc2ccccc2)s1`, 3.45% (inactive).
Consider `O=C(Nc1ccc(Cl)cc1)c1cccc(OC(=S)N2CCOCC2)c1`, for which the inhibition is -5.96% (inactive).
To `CCN(CC)c1ccc(C(=O)NNC(=O)CCc2nc3ccccc3c(=O)[nH]2)cc1` belongs 30.9% (active); to `CC(C)CC1(C(=O)NCc2ccccn2)C=CCN1C(=O)c1ccccc1` (stereo not drawn), 1.72% (inactive).
As for `CN(C(=O)CCNC(=O)Cn1ccc2ccccc2c1=O)c1ccc(Br)cc1`, the figure is 1.56% (inactive).
In the case of `N#Cc1ccc(Cn2cc(C(=O)c3ccco3)c3ccccc32)cc1`, the inhibition is 31.5% (active).
To `Cc1ccc(S(=O)(=O)N2CCCC2CO)cc1` (stereo not drawn) belongs -4.78% (inactive).
For the compound `CC1(C)CC(O)C(CCC(O)c2ccccc2)C(C)(C)N1` (stereo not drawn), the inhibition is 11.8% (inactive).
As for `CCCCC(=O)N(C)c1c(CC)nc2c(OCc3ccc(S(C)(=O)=O)cc3)cccn12`, the figure is 8.04% (inactive); as for `CN(C(=O)C1CCN(c2ncnc3c2nc2n3CCCCC2)CC1)C1CCCCC1`, -2.53% (inactive).
Consider `Cn1c(SCC(=O)c2ccccc2)ncc(C(=O)Nc2ccc(F)cc2)c1=O`, for which the inhibition was 2.1% (inactive).
As for `C/C(=N\NC(=S)NC1CCCCC1)c1ccc(C)o1`, the figure is 12.9% (inactive).
For the compound `COc1ccccc1/C=C/C(=O)NC(=S)N1CCOCC1`, the inhibition was 18.2% (inactive).
In the case of `CSc1ccc(/C=C2\NC(=O)NC2=O)cc1`, the inhibition is 27.3% (inactive).
`CC(C)=N/N=C1/NC(=O)C(Cc2ccccc2)S1` (stereo not drawn): the inhibition was 1.52% (inactive).
To `Cc1ccc(-n2nc3c(c2NC(=O)CCC2CCCCC2)CS(=O)C3)cc1` (stereo not drawn) belongs -6.57% (inactive); to `CC1(C)CC(=O)C2=C(C1)N=C1SCCC(=O)N1C2c1ccc(C(F)(F)F)cc1` (stereo not drawn), 31% (active).
To `CCOC(=O)c1ccccc1NC(=S)N1CCC(C(N)=O)CC1` belongs -2.65% (inactive); to `Cc1ccc(NC(=O)c2nc[nH]c2C(=O)N2CCCCC2)c(C(=O)c2ccccc2)c1`, 16.6% (inactive); to `CC1CCCCC1NC(=O)COC(=O)Cc1ccc(Cl)cc1` (stereo not drawn), 3.03% (inactive).
As for `CSc1ccc(/C=C/C(=O)NC23CC4CC(CC(C4)C2)C3)cc1`, the figure is 14.4% (inactive).
In the case of `COc1ccccc1CCNC(=O)CN1C(=O)NC2(CCCC2)C1=O`, the inhibition is 7.91% (inactive).
As for `Cc1cccc(C)c1NC(=O)CNC(=O)c1ccc2c(c1)OCCO2`, the figure is -1.08% (inactive); as for `CC(=O)Nc1nc(C)c(-c2csc(Nc3ccc(S(N)(=O)=O)cc3)n2)s1`, 33.8% (active).
To `CCOc1ccc(-n2c(SCC(=O)OC)nc3sc4c(c3c2=O)CCN(C)C4)cc1` belongs 22.9% (inactive); to `COc1ccc(C(=O)NCC2CCCCC2)cc1S(=O)(=O)N1CCCC1`, 1.39% (inactive).
To `CCOc1ccccc1NC(=O)C1CCCN(S(=O)(=O)c2ccccc2)C1` (stereo not drawn) belongs 11.6% (inactive); to `O=C(/C=C/c1ccc(Cl)c([N+](=O)[O-])c1)c1ccc(O)cc1`, 40.7% (active).
`Nc1c(-c2ccc(F)cc2)cnn1C1CCS(=O)(=O)C1` (stereo not drawn): the inhibition is 3.77% (inactive).
To `CC(=O)n1cc([C@@H]2C=C(C(=O)N3CCN(Cc4ccc5c(c4)OCO5)CC3)O[C@H](OCc3ccc(CO)cc3)C2)c2ccccc21` belongs -1.76% (inactive); to `O=C(O)CCn1cc(/C=C/C(=O)c2ccc(Cl)cc2)c(-c2cccc(Br)c2)n1`, 43.8% (active); to `COCOc1cc(O)c(C(=O)/C=C/c2ccc(OCOC)c(OCOC)c2)c(OCOC)c1`, 6.25% (inactive).
Consider `CCC1S/C(=N/N=C/c2ccco2)NC1=O` (stereo not drawn), for which the inhibition is 48.7% (active).
As for `c1ccc(-c2csc(N3CCc4ccccc4C3)n2)cc1`, the inhibition was 2.71% (inactive).
To `CCOC(=O)c1sc(NC(=O)CSc2n[nH]c(CC)n2)nc1C` belongs -0.63% (inactive); to `COc1cc(/C=C(/NC(=O)c2ccccc2)C(=O)Nc2cccc(O)c2)c([N+](=O)[O-])cc1OC`, 11.6% (inactive).
To `N#CCCCn1c(O)c(N=NC(=O)C(O)c2ccccc2)c2ccccc21` (stereo not drawn) belongs 42% (active).
To `CC(c1ccco1)N(C(=O)c1ccc(S(=O)(=O)N2CCCCC2)cc1)c1ccccn1` (stereo not drawn) belongs 3.73% (inactive).
With `O=C(/C=C/Nc1ccccc1)c1cnc(-c2ccccc2)s1`, the inhibition was 3.77% (inactive).
As for `C[C@H]1CN([C@@H](C)CO)C(=O)CCCn2cc(nn2)CO[C@@H]1CN(C)S(=O)(=O)c1ccc(-c2ccccc2)cc1`, the figure is 5.15% (inactive).
For `CN1CCCc2cc(C#N)c(=O)[nH]c21`, the inhibition is 34.1% (active).
As to `COc1ccc(S(=O)(=O)N2CCCCCC2)cc1NC(=O)Cc1ccc(OC)c(OC)c1`, the inhibition was -2.16% (inactive).
With `Cc1cc(N2CCN(c3ccc(F)cc3)CC2)n2ncnc2n1`, the inhibition was -5.36% (inactive).
As for `COCCN(CCOC)S(=O)(=O)c1ccc(/C(O)=C(\C#N)c2nc3ccccc3[nH]2)cc1`, the figure is 42.7% (active).
